By AC50 is commonly meant the concentration giving half of the maximal activity seen.

In PubChem BioAssay (EPA / NIEHS) one finds outcome and AC50 data, which are given here for 3 molecules.

Activity calls are given as the source filed them. Rule for the calls: active = hit-call score of the fitted dose curve at least 0.9, where 1 is the maximum; inactive = score below 0.9.

Common to all, as to conditions: mRNA level, 48 h; actives raise or lower the signal
Read-out in test [1]: growth arrest and DNA damage 45 (GADD45B), GADD45B (gene 4616)
As to the kind of experiment: LTEA_HepaRG_GADD45B: Life Technologies and Expression Analysis (LTEA) Assay for growth arrest and DNA damage 45 (GADD45B) using HepaRG (AID 2283461). In outline: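 Differentiated HepaRG cells, plated 48 h then switched to serum-free induction medium, were exposed 48 h in duplicate to eight half-log concentrations from 100 uM in 0.5% DMSO; mRNA quantified by qRT-PCR, normalized to ACTB/GAPDH/POLR2A, bidirectional fit versus DMSO.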

Read-out in test [2]: ABC Transporter (ABCC3), ABCC3 (gene 8714)
As to the kind of experiment: LTEA_HepaRG_ABCC3: Life Technologies and Expression Analysis (LTEA) Assay for ABC Transporter (ABCC3) using HepaRG (AID 2283462). In short, it runs like this: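 HepaRG cells in serum-free induction medium were exposed for 48 h in duplicate to 8-point half-log concentrations topping at 100 uM in 0.5% DMSO. ABCC3 mRNA was measured by qRT-PCR normalized to ACTB, GAPDH and POLR2A, with bidirectional fitting versus DMSO.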

Read-out in test [3]: ABC Transporter (ABCB11), ABCB11 (gene 8647)
The test can be described thus: LTEA_HepaRG_ABCB11: Life Technologies and Expression Analysis (LTEA) Assay for ABC Transporter (ABCB11) using HepaRG (AID 2283463). In short, it runs like this: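 HepaRG, 48 h exposure, 8-pt half-log CRC top 100 uM, 0.5% DMSO vehicle, duplicates. Readout: TaqMan qRT-PCR of ABCB11 mRNA, housekeeping-normalized (ACTB/GAPDH/POLR2A). Bidirectional fit vs DMSO baseline.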

Read-out in test [4]: Broad substrate specificity ATP-binding cassette transporter ABCG2 (Homo sapiens) (UniProt Q9UNQ0)
The test can be described thus: LTEA_HepaRG_ABCG2: Life Technologies and Expression Analysis (LTEA) Assay for ABC Transporter (ABCG2) using HepaRG (AID 2283465). In short, it runs like this:
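HepaRG, 48 h exposure, 8-pt half-log series from 100 uM, 0.5% DMSO vehicle, duplicates. Readout: ABCG2 transcript by qRT-PCR (Fluidigm array), housekeeping-normalized; bidirectional curve fit relative to DMSO baseline.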

Read-out in test [5]: ATP-citrate lyase (ACLY), ACLY (gene 47)
As to the kind of experiment: LTEA_HepaRG_ACLY: Life Technologies and Expression Analysis (LTEA) Assay for ATP-citrate lyase (ACLY) using HepaRG (AID 2283466). In outline: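 qRT-PCR readout of ACLY transcript after 48 h chemical treatment of HepaRG cells; expression normalized to three housekeeping genes. Eight-point half-log series, highest 100 uM, 0.5% DMSO vehicle. Gain or loss fitted against DMSO baseline.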

Read-out in test [6]: Peroxisomal acyl-coenzyme A oxidase 1 (ACOX1) gene, ACOX1 (gene 51)
As to the kind of experiment: LTEA_HepaRG_ACOX1: Life Technologies and Expression Analysis (LTEA) Assay for Peroxisomal acyl-coenzyme A oxidase 1 (ACOX1) gene using HepaRG (AID 2283467). In outline:
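HepaRG, 48 h chemical exposure, 8-pt half-log series from 100 uM top, 0.5% DMSO vehicle, duplicates. Readout: ACOX1 mRNA by Fluidigm qRT-PCR, housekeeping-normalized; bidirectional fit vs DMSO baseline.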

Read-out in test [7]: Alkaline Phosphatase, Placental (ALPP) gene, ALPP (gene 250)
The test can be described thus: LTEA_HepaRG_ALPP: Life Technologies and Expression Analysis (LTEA) Assay for Alkaline Phosphatase, Placental (ALPP) gene using HepaRG (AID 2283468). In outline: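 Differentiated human HepaRG cells were plated and cultured 48 h, then exposed in duplicate for 48 h in serum-free induction medium to eight half-log concentrations from 100 uM in 0.5% DMSO. ALPP mRNA was measured by TaqMan qRT-PCR, normalized to ACTB, GAPDH, POLR2A.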

Read-out in test [8]: Bcl-2 (BAD) gene, BAD (gene 572)
As to the kind of experiment: LTEA_HepaRG_BAD: Life Technologies and Expression Analysis (LTEA) Assay for Bcl-2 (BAD) gene using HepaRG (AID 2283469). In outline:
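HepaRG, 48 h exposure, 8-pt half-log curve from 100 uM in 0.5% DMSO, duplicates. Readout: TaqMan qRT-PCR for BAD mRNA, housekeeping-normalised (ACTB/GAPDH/POLR2A); gain or loss fitted against DMSO baseline.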

Read-out in test [9]: Bcl-2 (BAX) gene, BAX (gene 581)
The test can be described thus: LTEA_HepaRG_BAX: Life Technologies and Expression Analysis (LTEA) Assay for Bcl-2 (BAX) gene using HepaRG (AID 2283470). In short, it runs like this:
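Cells were thawed, plated for 48 h, moved to serum-free induction medium and dosed for 48 h (highest concentration 100 uM, half-log steps, 0.5% DMSO). Total RNA was then analysed for BAX expression by qRT-PCR.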

Read-out in test [10]: Alpha-fetoprotein (AFP) gene, AFP (gene 174)
As to the kind of experiment: LTEA_HepaRG_AFP: Life Technologies and Expression Analysis (LTEA) Assay for Alpha-fetoprotein (AFP) gene using HepaRG (AID 2283472). In short, it runs like this: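 Chemicals were tested on differentiated HepaRG cells for 48 hours at eight concentrations up to 100 uM, with 0.5% DMSO as vehicle. AFP expression was then quantified by qRT-PCR and analyzed for gain or loss relative to DMSO.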

Read-out in another test: BCL2L11 (gene 10018)
The test can be described thus: LTEA_HepaRG_BCL2L11: Life Technologies and Expression Analysis (LTEA) Assay for Bcl-2 (BCL2L11) gene using HepaRG (AID 2283473). In short, it runs like this:
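Differentiated human HepaRG cells in serum-free induction medium were exposed in duplicate for 48 h to eight concentrations (top 100 uM, half-log steps, 0.5% DMSO). BCL2L11 mRNA was quantified by TaqMan qRT-PCR, normalized to ACTB/GAPDH/POLR2A, bidirectional fit versus DMSO.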

Read-out in test [11]: Apolipoprotein A-V (APOA5) gene, APOA5 (gene 116519)
As to the kind of experiment: LTEA_HepaRG_APOA5: Life Technologies and Expression Analysis (LTEA) Assay for Apolipoprotein A-V (APOA5) gene using HepaRG (AID 2283474). In short, it runs like this:
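Differentiated human HepaRG cells were exposed in duplicate for 48 h to eight half-log concentrations from 100 uM in 0.5% DMSO. APOA5 mRNA was quantified by TaqMan qRT-PCR, normalized to ACTB, GAPDH and POLR2A, and fitted bidirectionally against DMSO.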

Read-out in test [12]: Apoptosis regulator Bcl-2 (Homo sapiens) (UniProt P10415)
As to the kind of experiment: LTEA_HepaRG_BCL2: Life Technologies and Expression Analysis (LTEA) Assay for Bcl-2 gene using HepaRG (AID 2283475). In outline: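 Plated human HepaRG cells are exposed to test chemicals for 48 h across eight concentrations from 100 uM downward in half-log steps (0.5% DMSO). BCL2 expression is then measured by qRT-PCR with housekeeping normalisation and fitted bidirectionally against vehicle.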

Read-out in test [13]: Bcl-2 (BID) gene, BID (gene 637)
As to the kind of experiment: LTEA_HepaRG_BID: Life Technologies and Expression Analysis (LTEA) Assay for Bcl-2 (BID) gene using HepaRG (AID 2283476). In short, it runs like this: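 Cells are plated, cultured 48 h, switched to serum-free induction medium, then dosed 48 h (100 uM top, half-log steps, 0.5% DMSO). RNA is isolated and BID expression read by qRT-PCR.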

Read-out in another test: Caspase-3 (Homo sapiens) (UniProt P42574)
As to the kind of experiment: LTEA_HepaRG_CASP3: Life Technologies and Expression Analysis (LTEA) Assay for cysteine-aspartic acid protease (CASP3) using HepaRG (AID 2283477). In short, it runs like this:
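Differentiated human HepaRG cells in serum-free induction medium were exposed 48 h to 8-point half-log concentrations from 100 uM (0.5% DMSO vehicle). CASP3 mRNA was measured by qRT-PCR, normalised to ACTB, GAPDH and POLR2A, with bidirectional fitting against DMSO.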

Read-out in test [14]: cysteine-aspartic acid protease (CASP8), CASP8 (gene 841)
As to the kind of experiment: LTEA_HepaRG_CASP8: Life Technologies and Expression Analysis (LTEA) Assay for cysteine-aspartic acid protease (CASP8) using HepaRG (AID 2283480). In outline:
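qRT-PCR readout of CASP8 mRNA, normalized to three housekeeping genes, after 48 h chemical exposure of HepaRG cells; 8-point half-log series, top 100 uM, 0.5% DMSO vehicle. Bidirectional curve fitting against DMSO baseline.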

Read-out in test [15]: Cytochrome P450 (CYP24A1), CYP24A1 (gene 1591)
The test can be described thus: LTEA_HepaRG_CYP24A1: Life Technologies and Expression Analysis (LTEA) Assay for Cytochrome P450 (CYP24A1) using HepaRG (AID 2283478). In short, it runs like this:
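Differentiated HepaRG cells, pre-cultured 48 h, were exposed in duplicate for 48 h in serum-free induction medium to 8 half-log concentrations (top 100 uM, 0.5% DMSO). CYP24A1 mRNA was quantified by TaqMan qRT-PCR, normalized to ACTB/GAPDH/POLR2A, fitted bidirectionally versus DMSO.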

Read-out in test [16]: Cytochrome P450 (CYP1A2), CYP1A2 (gene 1544)
As to the kind of experiment: LTEA_HepaRG_CYP1A2: Life Technologies and Expression Analysis (LTEA) Assay for Cytochrome P450 (CYP1A2) using HepaRG (AID 2283479). In outline: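 Differentiated human HepaRG cells in serum-free induction medium were exposed in duplicate for 48 h to 8-point half-log concentrations up to 100 uM in 0.5% DMSO. CYP1A2 mRNA measured by qRT-PCR, normalized to ACTB, GAPDH, POLR2A; bidirectional fit vs DMSO.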

Read-out in test [17]: ABC Transporter (ABCC2), ABCC2 (gene 1244)
As to the kind of experiment: LTEA_HepaRG_ABCC2: Life Technologies and Expression Analysis (LTEA) Assay for ABC Transporter (ABCC2) using HepaRG (AID 2283464). In short, it runs like this: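 HepaRG cells were plated 48 h, switched to serum-free induction medium, then exposed in duplicate for 48 h to 8 concentrations (top 100 uM, half-log steps, 0.5% DMSO). ABCC2 mRNA was measured by qRT-PCR normalized to ACTB/GAPDH/POLR2A; bidirectional fitting versus DMSO.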

Sequence of Apoptosis regulator Bcl-2 (Homo sapiens) (P10415 whole entry, looked up): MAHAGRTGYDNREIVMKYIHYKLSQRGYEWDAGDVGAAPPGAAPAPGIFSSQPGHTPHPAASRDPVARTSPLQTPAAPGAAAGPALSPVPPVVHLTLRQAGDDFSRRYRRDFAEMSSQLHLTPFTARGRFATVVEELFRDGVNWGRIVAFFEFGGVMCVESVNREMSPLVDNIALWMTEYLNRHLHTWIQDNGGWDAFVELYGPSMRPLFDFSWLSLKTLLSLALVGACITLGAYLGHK
Sequence of Broad substrate specificity ATP-binding cassette transporter ABCG2 (Homo sapiens) (Q9UNQ0 whole entry, looked up): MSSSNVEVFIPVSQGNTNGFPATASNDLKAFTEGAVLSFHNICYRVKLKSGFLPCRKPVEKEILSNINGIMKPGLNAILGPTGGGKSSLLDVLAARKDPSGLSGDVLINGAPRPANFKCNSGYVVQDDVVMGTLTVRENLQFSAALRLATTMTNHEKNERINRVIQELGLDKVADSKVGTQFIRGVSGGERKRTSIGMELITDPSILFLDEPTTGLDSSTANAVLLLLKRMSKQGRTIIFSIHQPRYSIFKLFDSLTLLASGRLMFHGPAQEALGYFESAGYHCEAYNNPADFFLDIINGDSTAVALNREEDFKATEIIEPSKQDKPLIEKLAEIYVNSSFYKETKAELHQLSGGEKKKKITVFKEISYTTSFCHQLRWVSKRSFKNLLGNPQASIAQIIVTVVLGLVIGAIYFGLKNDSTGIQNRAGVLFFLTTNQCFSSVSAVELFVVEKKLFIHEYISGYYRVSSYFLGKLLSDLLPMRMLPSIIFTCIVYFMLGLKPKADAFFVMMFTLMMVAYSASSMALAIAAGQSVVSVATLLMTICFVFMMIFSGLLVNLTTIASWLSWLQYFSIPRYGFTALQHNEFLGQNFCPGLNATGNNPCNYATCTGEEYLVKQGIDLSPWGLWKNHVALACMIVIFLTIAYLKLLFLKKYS
Sequence of Caspase-3 (Homo sapiens) (P42574 whole entry, looked up): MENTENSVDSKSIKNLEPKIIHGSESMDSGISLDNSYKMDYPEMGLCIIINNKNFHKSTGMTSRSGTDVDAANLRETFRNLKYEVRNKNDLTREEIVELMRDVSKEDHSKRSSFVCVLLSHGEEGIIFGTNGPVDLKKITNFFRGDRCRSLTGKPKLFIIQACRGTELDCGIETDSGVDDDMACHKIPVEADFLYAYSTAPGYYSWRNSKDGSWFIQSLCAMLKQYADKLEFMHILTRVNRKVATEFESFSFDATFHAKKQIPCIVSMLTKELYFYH

In the case of `Cc1ccc(S(=O)(=O)NC(=O)NN2CCCCCC2)cc1`, the result in test [1], in test [2], in test [3], in [4], in test [5] and in test [6] was inactive. In addition, the result (in test [8]; in test [9]; in test [10]; in the test with BCL2L11 (gene 10018); in test [11]; in [12]) was inactive. Besides, the molecule was classed as inactive (in [13]; with Caspase-3 (Homo sapiens); in test [14]). In test [7], the AC50 was 0.161 µM (active).
Take `O=S1(=O)CCCO1`: the molecule was classed as inactive in test [1], in test [2], in test [3], in [4], in [5] and in test [6]. Further, the result (in [7]; in test [8]; in test [9]; in test [10]; with BCL2L11 (gene 10018); in [11]) was inactive. The call (in test [12]; in [13]; with Caspase-3 (Homo sapiens); in [15]; in [16]; in test [14]) was inactive.
`CCCCN1C(=O)[C@@H]([C@H](O)C2CCCCC2)NC(=O)C12CCN(Cc1ccc(Oc3ccc(C(=O)O)cc3)cc1)CC2`: the AC50 in test [1] is 21.5 µM (active); in test [2], 4.37 µM (active); in test [3], 0.849 µM (active); in [17], 2.88 µM (active); in [4], 1.54 µM (active); in test [5], 0.672 µM (active). Moreover, the AC50 in test [6] is 2.79 µM (active); in [7], 7.87 µM (active); in [8], 3.81 µM (active); in test [10] it was 3 µM (active); in the test with BCL2L11 (gene 10018), 4.66 µM (active); in test [11] it was 3.04 µM (active). Besides, the AC50 in [12] is 12.7 µM (active); in the test with Caspase-3 (Homo sapiens), 2.23 µM (active); in test [15] it was 9.92 µM (active); in test [16], 2.06 µM (active); in test [14], 3.02 µM (active). Further, the molecule was classed as inactive in test [9] and in test [13].
